Test systems include SK-MEL-2 melanoma; EKVX NSCLC; SN12C renal; UO-31 renal; TK-10 renal; ACHN renal; CAKI-1 renal; A498 renal; MOLT-4 leukemia; SR leukemia; RPMI-8226 leukemia; OVCAR-8 ovarian; OVCAR-5 ovarian; OVCAR-4 ovarian; SK-OV-3 ovarian; IGROV1 ovarian; OVCAR-3 ovarian; HS 578T breast; NCI/ADR-RES ovarian.
What all share (experiment): NCI-60 one-dose screen, 48 h (100 = growth as untreated, 0 = no growth, -100 = all killed)
Conditions in all cases: 10 µM unless noted

The panel holds about 83,000 compounds, 20% with a hit somewhere; the sample as a whole holds those more often.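 Method: cells in 96-well plates; compound added at one concentration; 48 h incubation; percent growth measured; values under 10 scored active.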 Values without a mark were called inactive. Calls of active or inactive are those of the source.

Turning to `CCCCCCCC/C=C\CCCCCCCCOc1ccccc1CC(=O)NCC[N+](C)(C)C`, the growth was 96.4% in the experiment with SK-MEL-2 melanoma; 83.4% with EKVX NSCLC; 67.5% in the experiment on SN12C renal; 79.6% in the experiment with UO-31 renal; 9.37% (active) in the experiment on TK-10 renal; 68.2% with ACHN renal. The growth in the experiment with CAKI-1 renal is 50.7%; in the experiment with A498 renal, 100%; in the experiment with MOLT-4 leukemia, 77.3%; in the experiment on SR leukemia, 23.6%; in the experiment with RPMI-8226 leukemia it was 56.1%; in the experiment on OVCAR-8 ovarian, 64.4%. Besides, the growth with OVCAR-5 ovarian is 25%; in the experiment with OVCAR-4 ovarian it was 78.7%; in the experiment on SK-OV-3 ovarian, 81.9%; in the experiment on IGROV1 ovarian, 28.9%; with OVCAR-3 ovarian, 83.2%; in the experiment on HS 578T breast, 91.8%. The growth in the experiment with NCI/ADR-RES ovarian is 104%.

`N#CC1=C(/N=C/c2ccccc2)Oc2c(ccc3ccccc23)C1c1ccccc1` (stereo not drawn): the growth in the experiment with SK-MEL-2 melanoma is 45.7%; in the experiment on EKVX NSCLC it was 34.6%; in the experiment with SN12C renal, 37.8%; with UO-31 renal, 32%; in the experiment on TK-10 renal, 45.2%; in the experiment on ACHN renal, 34.3%. For the same molecule, the growth with CAKI-1 renal is 24%; in the experiment on A498 renal, 16.3%; with MOLT-4 leukemia, 19.8%; with SR leukemia, 19.2%; with RPMI-8226 leukemia it was 11%; in the experiment with OVCAR-8 ovarian, 12.5%. Also, the growth with OVCAR-5 ovarian was 28.8%; in the experiment on OVCAR-4 ovarian, 62.7%; with SK-OV-3 ovarian it was 23.8%; with IGROV1 ovarian, 25.1%; with OVCAR-3 ovarian it was -2.72% (active); with HS 578T breast, 18.5%. The growth with NCI/ADR-RES ovarian was 1.37% (active).

In the case of `O=[N+]([O-])c1ccc(-c2cc(-c3ccc(Nc4nc(Nc5ccc(Cl)cc5)nc(Nc5ccc(Cl)cc5)n4)cc3)no2)cc1`, the growth is 72.4% in the experiment on SK-MEL-2 melanoma; 92.9% in the experiment with EKVX NSCLC; 97.6% with SN12C renal; 78.8% in the experiment with UO-31 renal; 105% in the experiment with TK-10 renal; 94.5% in the experiment with ACHN renal. The growth in the experiment with CAKI-1 renal is 115%; in the experiment on A498 renal, 88.2%; in the experiment on MOLT-4 leukemia, -19.7% (active); in the experiment with SR leukemia, 14.5%; in the experiment on RPMI-8226 leukemia it was 34.7%; in the experiment with OVCAR-8 ovarian, 99%. In addition, the growth in the experiment with OVCAR-5 ovarian was 70.7%; with OVCAR-4 ovarian, 31.4%; in the experiment on SK-OV-3 ovarian it was 107%; in the experiment with IGROV1 ovarian it was 92%; in the experiment with OVCAR-3 ovarian it was 241%; in the experiment on HS 578T breast, 99.9%. The growth in the experiment with NCI/ADR-RES ovarian was 75.3%.

Consider `O=C(c1ccccc1)N1N=C(c2ccccc2)CC1c1nnc2n(Cc3ccccc3)c(=O)c3c4c(sc3n12)CCCC4` (stereo not drawn), for which the growth is 77.6% with SK-MEL-2 melanoma; 102% in the experiment on EKVX NSCLC; 120% in the experiment with SN12C renal; 84.4% with UO-31 renal; 111% in the experiment on TK-10 renal; 99.8% in the experiment on ACHN renal. The growth in the experiment on CAKI-1 renal was 99.3%; with A498 renal, 114%; in the experiment on MOLT-4 leukemia, 88.8%; in the experiment with SR leukemia, -16.1% (active); with RPMI-8226 leukemia it was 91.6%; in the experiment on OVCAR-8 ovarian, 106%. Also, the growth with OVCAR-5 ovarian was 133%; in the experiment on OVCAR-4 ovarian it was 108%; in the experiment with SK-OV-3 ovarian, 106%; with OVCAR-3 ovarian, 112%; in the experiment with HS 578T breast, 109%; in the experiment with NCI/ADR-RES ovarian, 118%.

In the case of `CCCCCCCCCCN(CCCCCCCCCC)CC(=O)c1ccc2cc(Br)c3ccccc3c2c1`, the growth with SK-MEL-2 melanoma was 101%; in the experiment on EKVX NSCLC, 83.5%; in the experiment with SN12C renal it was 81.1%; with UO-31 renal, 2.3% (active); in the experiment with TK-10 renal, 79.9%; with ACHN renal, 97.3%. Further, the growth in the experiment with CAKI-1 renal is 46.3%; in the experiment on A498 renal it was 53.2%; with MOLT-4 leukemia it was -39.6% (active); with SR leukemia, -28.5% (active); with RPMI-8226 leukemia, -33.1% (active); in the experiment with OVCAR-8 ovarian, 86.9%. Moreover, the growth is 77.4% in the experiment with OVCAR-4 ovarian; 104% with SK-OV-3 ovarian; -79.5% (active) in the experiment on IGROV1 ovarian; 51.2% in the experiment with OVCAR-3 ovarian; 64.8% in the experiment with NCI/ADR-RES ovarian.

Take `COc1cc(/C=C/C(=O)c2ccc(Nc3nc(Nc4ccc(F)cc4)nc(Nc4ccc(Cl)cc4)n3)cc2)cc(OC)c1OC`: the growth is 62.6% with SK-MEL-2 melanoma; 74.1% in the experiment with EKVX NSCLC; 70.1% in the experiment with SN12C renal; 42.4% in the experiment with UO-31 renal; 73.9% with TK-10 renal; 78.1% in the experiment with ACHN renal. Moreover, the growth in the experiment on CAKI-1 renal was 124%; in the experiment with A498 renal, 79.8%; in the experiment with MOLT-4 leukemia, 0.996% (active); in the experiment on SR leukemia, -5.99% (active); with RPMI-8226 leukemia, -47.5% (active); in the experiment with OVCAR-8 ovarian, 31.7%. In addition, the growth in the experiment on OVCAR-5 ovarian is 81.3%; in the experiment with OVCAR-4 ovarian, 31.8%; with SK-OV-3 ovarian, 105%; in the experiment on IGROV1 ovarian, 54.8%; with HS 578T breast it was 59.1%; in the experiment on NCI/ADR-RES ovarian it was 38.9%.

`Cc1ccc(-n2c(-c3ccccc3)c(-c3ccccc3)c3c(SCC(=O)n4[nH]c(N)cc4=O)ncnc32)cc1`: the growth in the experiment on SK-MEL-2 melanoma was 108%; in the experiment on EKVX NSCLC, 87.2%; in the experiment on SN12C renal, 99.2%; with UO-31 renal, 71.9%; in the experiment on TK-10 renal, 104%; with ACHN renal, 91.2%. For the same molecule, the growth in the experiment with CAKI-1 renal is 88.4%; with A498 renal, 114%; with MOLT-4 leukemia, 87.3%; in the experiment with SR leukemia, 103%; in the experiment with RPMI-8226 leukemia, 81.9%; with OVCAR-8 ovarian it was 83.2%. Moreover, the growth in the experiment on OVCAR-4 ovarian was 96%; in the experiment on SK-OV-3 ovarian, 79.5%; with IGROV1 ovarian, 79.8%; in the experiment with OVCAR-3 ovarian it was 91.9%; in the experiment on HS 578T breast, 106%; with NCI/ADR-RES ovarian, 105%.
